Experiments:
Format in all cases: functional
[1] = target: Solute carrier family 2, facilitated glucose transporter member 1 (Homo sapiens) (UniProt P11166); test: ST_JUDE_LEISH: Cytotoxicity at 2uM final concentration against transgenic Leishmania Mexicana promastigotes LmGLUT1 that are glucose transport deficient and complemented with the human glucose transporter GLUT1. Activity is measured by DNA content using SYBR green in vitro
[2] = target: Hexose transporter 1 (Plasmodium falciparum) (UniProt O97467); test: ST_JUDE_LEISH: Cytotoxicity at 2uM final concentration against transgenic Leishmania Mexicana promastigotes LmPfHT that are glucose transport deficient and complemented with the Plasmodium falciparum hexose transporter. Activity is measured by DNA content using SYBR green in vitro
[3] = target: Glucose transporter (Leishmania mexicana) (UniProt O61059); test: ST_JUDE_LEISH: Cytotoxicity at 2uM final concentration against transgenic Leishmania Mexicana promastigotes LmGT2 that are glucose transport deficient and complemented with the L. Mexicana glucose transporter 2. Activity is measured by DNA content using SYBR green in vitro

Solute carrier family 2, facilitated glucose transporter member 1 (Homo sapiens), sequence (P11166 whole entry): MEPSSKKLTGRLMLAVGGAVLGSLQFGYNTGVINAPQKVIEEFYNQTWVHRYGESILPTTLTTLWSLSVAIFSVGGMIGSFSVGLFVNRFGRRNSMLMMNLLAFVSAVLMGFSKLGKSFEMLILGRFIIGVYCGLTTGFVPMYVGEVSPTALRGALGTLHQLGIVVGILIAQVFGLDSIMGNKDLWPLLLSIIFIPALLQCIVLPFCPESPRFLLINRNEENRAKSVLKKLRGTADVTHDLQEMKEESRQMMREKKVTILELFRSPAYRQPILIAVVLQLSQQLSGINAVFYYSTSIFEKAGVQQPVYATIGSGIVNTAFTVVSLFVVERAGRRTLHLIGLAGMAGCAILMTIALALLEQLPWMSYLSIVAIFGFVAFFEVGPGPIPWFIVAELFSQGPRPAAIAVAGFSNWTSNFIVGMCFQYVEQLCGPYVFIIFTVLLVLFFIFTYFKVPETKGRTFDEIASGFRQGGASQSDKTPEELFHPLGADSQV

| Structure (SMILES) | inhibition [1] | inhibition [2] | inhibition [3] |
| --- | --- | --- | --- |
| CC1(C)N=C(N)N=C(N)N1c1ccc(Oc2ccccc2)cc1 | 1.59% | 1.71% | 2.8% |
| CCOc1ccc2ccccc2c1C(=O)Nc1cc(C)nn1-c1nc(C)cc(=O)[nH]1 | 49.6% | 44.4% | 20.4% |
| COc1ccc(C(=O)CCC(=O)N(CCSC(C)(C)C)Cc2ccc(-c3ccc(CNCCc4ccc(S(C)(=O)=O)cc4)cn3)cc2)cc1F | 10.4% | 9.03% | 7.07% |
